# Data published in PubChem BioAssay AID2035 (National Center for Advancing Translational Sciences (NCATS), 2009).
# Some of the results follow. Calls of active or inactive are those of the source. The call rests on the fitted dose curve; in most records, active means well fitted inhibition curve with a large enough effect; inconclusive means small, poorly fitted or top-dose-only effect; inactive means flat fitted curve, though single readings scatter.
# Assay: Confirmatory Assay for Inhibitors of Human Galactokinase (GALK): Phenol-HRP redox assay counterscreen
# Conditions: Phenol red-HRP H2O2 redox cycling, absorbance 600 nm; series mostly up to 115 µM; activity change, negative = H2O2 signal: at the top concentration
# Text: NIH Molecular Libraries Probe Production Centers Network [MLPCN] NIH Chemical Genomics Center [NCGC] MLPCN Grant: R03 MH085689-01 Assay Submitter (PI): Kent Lai (University of Utah School of Medicine, 50 N Mario Capecchi Drive, Salt Lake City, UT 84132) NCGC Assay Overview: One mM dithiothreitol (DTT) was used as a reducing agent to maintain the galactokinase (GALK) enzyme in its active form in the GALK qHTS screen (AID: 1868). However, it has been shown that in the presence of DTT a number of compounds also undergo redox recyling, generating a significant amount of H2O2 that can oxidize crucial cysteine residues in the enzyme, leading to and a false-positive result. To evaluate and flag redox recycling compounds for compounds re-acquired from the qHTS screen, an endpoint colorimetric assay developed by Johnston et al. was adopted and optimized for a 1536-well plate format. In brief, the assay detects the presence of H2O2 by following the change in absorbance at 600 nm due to oxidation of phenol red (Sigma, cat# 114537) catalyzed by horseradish peroxidase (HRP; Invitrogen). A stop reagent, 1N NaOH was added prior to reading the absorbance. DMSO and different concentrations of hydrogen peroxide (Sigma, cat# 216763) in the GALK buffer were used as negative and positive controls respectively.
# NCGC Assay Protocol Summary: Two uL/well of GALK buffer (20mM HEPES pH8.0, 5 mM MgCl2, 60 mM NaCl, 1 mM DTT, 0.01% BSA final concentration) was dispensed into a 1536-well assay plates (Greiner, black clear bottom plates) with Aurora Discovery BioRAPTR Flying Reagent Dispenser (FRD; Beckton-Dickenson). Compound and control solutions (23 nL each) were transferred to the assay plate in their respective wells using Kalypsys pin tool equipped with a 1536-pin tool head and incubated at room temperature for 30 min. Presence of H2O2 produced by redox cycling compounds was detected by adding 2 uL/well phenol red - HRP detection reagent ([…] phenol red in 1x Hanks Balanced Salt Solution, 25 U/mL HRP final concentrations). After 15 min of room temperature incubation, the reaction was stopped by adding 2 uL/well 1N NaOH and incubated for an additional 1 hr at room temperature. The absorbance at 600 nm was measured using the ViewLux plate reader (Perkin Elmer, Waltham, MA) with 6000 light energy, 2 sec exposure, and 2x binning instrument settings.
SMILES,Potency,"activity change, negative = H2O2 signal"
CCOC(=O)c1c(C)[nH]c2c1-c1ccccc1C(=O)C2=O,1.19 µM (active),–
O=C(Nc1nnc(S(=O)(=O)N2CCOCC2)s1)c1cccc(Br)c1,–,-2.69% (inactive)
N#Cc1c(N2CCCCC2)nc(N)c2c(N)nc(SCC(=O)O)cc12,18.8 µM (active),–
Oc1c(Cl)cc(Cl)c(Cl)c1Cc1c(O)c(Cl)cc(Cl)c1Cl,–,2% (inactive)
COc1cccc2cc(-c3cc(=O)oc4cc(C)c(O)cc34)oc12,–,0.246% (inactive)
CCS(=O)(=O)C1=NSC2=NC(=O)/C(=C\c3ccc(OS(=O)(=O)c4ccccc4)cc3)C(=N)N21,–,7.35% (inactive)
N#C/C(=C(/O)Cc1cccc2ccccc12)c1nc2ccccc2s1,–,8.88% (inactive)
